According to PubChem BioAssay (NCI):
Compounds without any hit were thinned out: in the full panel of roughly 83,000, 20% have a hit.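 The test compound was applied at a single concentration to cells in 96-well plates for 48 hours, and percent growth was recorded.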 The source made the active and inactive calls. The calls were made as follows: active = growth percent below 10; inactive = the rest.

What was measured:
Assay in all cases: NCI-60 one-dose screen, 48 h (100 = growth as untreated, 0 = no growth, -100 = all killed)
Settings in all cases: 10 µM unless noted
NCI-H23 lung = test system: NCI-H23 lung
NCI-H226 lung = test system: NCI-H226 lung
NCI-H322M lung = test system: NCI-H322M lung
HOP-62 NSCLC = test system: HOP-62 NSCLC
NCI-H460 lung = test system: NCI-H460 lung
HOP-92 NSCLC = test system: HOP-92 NSCLC
NCI-H522 lung = test system: NCI-H522 lung
A549/ATCC NSCLC = test system: A549/ATCC NSCLC
786-0 renal = test system: 786-0 renal
COLO 205 colon = test system: COLO 205 colon
DU-145 prostate = test system: DU-145 prostate
K-562 leukemia = test system: K-562 leukemia
MALME-3M melanoma = test system: MALME-3M melanoma
MDA-MB-231 breast = test system: MDA-MB-231 breast
SF-268 CNS = test system: SF-268 CNS
SF-295 CNS = test system: SF-295 CNS
SF-539 CNS = test system: SF-539 CNS
M14 melanoma = test system: M14 melanoma

Measured: growth

CC(N)C(Cc1ccccc1)c1ccc(Cl)cc1 (stereo not drawn)
inactive: NCI-H23 lung 92.5% | NCI-H226 lung 89.3% | NCI-H322M lung 95.5% | HOP-62 NSCLC 56.9% | NCI-H460 lung 90.9% | HOP-92 NSCLC 56.5% | NCI-H522 lung 75.9% | A549/ATCC NSCLC 76.2% | 786-0 renal 81% | COLO 205 colon 84.4% | DU-145 prostate 110% | K-562 leukemia 87% | MALME-3M melanoma 103% | MDA-MB-231 breast 61.1% | SF-268 CNS 92.2% | SF-295 CNS 83.5% | SF-539 CNS 90.1% | M14 melanoma 82.6%

COc1cc(NCCN(CC(C)C)CC(C)C)c2ncc(C)cc2c1
inactive: NCI-H23 lung 42% | NCI-H226 lung 90.5% | NCI-H322M lung 82.9% | HOP-62 NSCLC 51.5% | NCI-H460 lung 60.4% | HOP-92 NSCLC 132% | NCI-H522 lung 73.2% | A549/ATCC NSCLC 31.7% | 786-0 renal 91.3% | COLO 205 colon 49.6% | DU-145 prostate 71.4% | K-562 leukemia 34.2% | MALME-3M melanoma 66.7% | MDA-MB-231 breast 50.3% | SF-268 CNS 71.1% | SF-295 CNS 64.6% | SF-539 CNS 97.7% | M14 melanoma 61%

COc1ccc2c(CCCC(c3ccccc3)c3ccccc3)c3[n+](cc2c1OC)CCc1cc2c(cc1-3)OCO2
inactive: NCI-H322M lung 16.2% | A549/ATCC NSCLC 10.2%
active: NCI-H23 lung -30.1% | NCI-H226 lung 2.75% | HOP-62 NSCLC -9.19% | NCI-H460 lung -53% | HOP-92 NSCLC -40.6% | NCI-H522 lung -21% | 786-0 renal -18.7% | COLO 205 colon -67.8% | DU-145 prostate -13.4% | K-562 leukemia -15.4% | MALME-3M melanoma -66.7% | MDA-MB-231 breast -63.4% | SF-268 CNS -58% | SF-295 CNS -32.2% | SF-539 CNS -38.1% | M14 melanoma -67.5%

Nc1c(C(=O)c2ccccc2)sc2nc(-c3cccs3)ccc12
active: NCI-H522 lung -25.7% | COLO 205 colon -21.8% | SF-295 CNS 5.01% | SF-539 CNS 1.09%
inactive: NCI-H23 lung 36.8% | NCI-H226 lung 63.5% | NCI-H322M lung 51.1% | HOP-62 NSCLC 44.5% | NCI-H460 lung 12.1% | HOP-92 NSCLC 69.6% | A549/ATCC NSCLC 19.6% | 786-0 renal 51.7% | DU-145 prostate 20.6% | K-562 leukemia 14.1% | MALME-3M melanoma 72.5% | MDA-MB-231 breast 37.9% | SF-268 CNS 45.7% | M14 melanoma 30.2%

O=C(Cc1ccccc1)Nc1nnc(NC2CCN(c3nnc(NC(=O)Cc4ccccc4)s3)CC2)s1
inactive: NCI-H23 lung 96.1% | NCI-H226 lung 98.7% | NCI-H322M lung 35.3% | HOP-62 NSCLC 75.9% | NCI-H460 lung 93.3% | HOP-92 NSCLC 94.5% | NCI-H522 lung 72.5% | A549/ATCC NSCLC 34.4% | 786-0 renal 89% | COLO 205 colon 90.1% | DU-145 prostate 91.7% | K-562 leukemia 87.9% | MALME-3M melanoma 82.8% | MDA-MB-231 breast 77.5% | SF-268 CNS 91.1% | SF-295 CNS 56.8% | SF-539 CNS 93.5% | M14 melanoma 85.2%

NS(=O)(=O)c1ccc(CCN2C(=O)/C(=C\c3ccc(Cl)cc3)C=C2c2ccc3ccccc3c2)cc1
inactive: NCI-H23 lung 95.4% | NCI-H226 lung 80.8% | NCI-H322M lung 92.4% | HOP-62 NSCLC 72% | NCI-H460 lung 102% | HOP-92 NSCLC 94% | NCI-H522 lung 60.9% | A549/ATCC NSCLC 62% | 786-0 renal 93.4% | COLO 205 colon 100% | DU-145 prostate 108% | K-562 leukemia 96.4% | MALME-3M melanoma 98.8% | MDA-MB-231 breast 90.5% | SF-268 CNS 103% | SF-295 CNS 99.1% | SF-539 CNS 101% | M14 melanoma 95%

CC(=O)OC1Oc2ccccc2-c2oc(=O)c(-c3cc4ccc(N(C)C)cc4oc3=O)cc21 (stereo not drawn)
active: HOP-92 NSCLC -3.58% | NCI-H522 lung 6.65% | K-562 leukemia 1.45% | MALME-3M melanoma 4.74% | SF-295 CNS 6.73%
inactive: NCI-H23 lung 36.4% | NCI-H226 lung 55% | NCI-H322M lung 69.4% | HOP-62 NSCLC 69.4% | NCI-H460 lung 75.4% | A549/ATCC NSCLC 61.2% | 786-0 renal 55.2% | COLO 205 colon 67.3% | DU-145 prostate 19.1% | MDA-MB-231 breast 59.5% | SF-268 CNS 73.1% | SF-539 CNS 69.4% | M14 melanoma 47.2%

Clc1nc(Cl)c2ncn(C/C=C\Cn3cnc4c(Cl)nc(Cl)nc43)c2n1
active: NCI-H23 lung 9.28% | NCI-H226 lung -59.2% | NCI-H460 lung 3.79% | HOP-92 NSCLC -34.2% | NCI-H522 lung -76.7% | A549/ATCC NSCLC -7.32% | 786-0 renal -9.15% | COLO 205 colon -41.1% | DU-145 prostate -98.4% | K-562 leukemia -24.8% | MALME-3M melanoma -72.7% | MDA-MB-231 breast -68.5% | SF-268 CNS -2.21% | SF-295 CNS -32.9% | SF-539 CNS -52.9% | M14 melanoma -32.9%
inactive: NCI-H322M lung 21.4% | HOP-62 NSCLC 23.4%

CCC1(/C=N/NC(N)=S)NC(=O)NC1=O (stereo not drawn)
inactive: NCI-H23 lung 99.2% | NCI-H226 lung 96.6% | NCI-H322M lung 106% | HOP-62 NSCLC 78.8% | NCI-H460 lung 109% | HOP-92 NSCLC 95.5% | NCI-H522 lung 83.2% | A549/ATCC NSCLC 62.5% | 786-0 renal 105% | COLO 205 colon 111% | DU-145 prostate 112% | K-562 leukemia 109% | MALME-3M melanoma 107% | MDA-MB-231 breast 102% | SF-268 CNS 106% | SF-295 CNS 107% | SF-539 CNS 109% | M14 melanoma 103%

CCCCCCCCCCCC[n+]1ccccc1
active: NCI-H23 lung 8.58% | HOP-62 NSCLC -8.28% | NCI-H460 lung 3.69% | HOP-92 NSCLC -24.8% | NCI-H522 lung 1.19% | A549/ATCC NSCLC 9.04% | 786-0 renal -16.8% | COLO 205 colon -74% | K-562 leukemia 6.1% | MALME-3M melanoma 0.501% | MDA-MB-231 breast -2.58% | SF-295 CNS -36.5% | SF-539 CNS -2.41% | M14 melanoma -41.3%
inactive: NCI-H226 lung 24.4% | NCI-H322M lung 55.7% | DU-145 prostate 16% | SF-268 CNS 11.5%

CCN(CC)C(=O)C[N+](C)(C)CCOC(c1ccccc1)c1ccccc1
inactive: NCI-H23 lung 95.2% | NCI-H226 lung 102% | NCI-H322M lung 104% | HOP-62 NSCLC 103% | NCI-H460 lung 109% | HOP-92 NSCLC 113% | NCI-H522 lung 105% | A549/ATCC NSCLC 101% | 786-0 renal 102% | COLO 205 colon 112% | DU-145 prostate 103% | K-562 leukemia 109% | MALME-3M melanoma 98.5% | MDA-MB-231 breast 117% | SF-268 CNS 103% | SF-295 CNS 99.5% | SF-539 CNS 102% | M14 melanoma 100%

COc1ccc2c(CCc3ccc(Cl)cc3)c3[n+](cc2c1OC)CCc1cc2c(cc1-3)OCO2
inactive: NCI-H23 lung 26.1% | NCI-H226 lung 71.4% | NCI-H322M lung 90.4% | HOP-62 NSCLC 75.8% | NCI-H460 lung 10.6% | HOP-92 NSCLC 25% | NCI-H522 lung 13.4% | A549/ATCC NSCLC 50.7% | 786-0 renal 73.4% | COLO 205 colon 27.1% | DU-145 prostate 67.5% | K-562 leukemia 33.5% | MALME-3M melanoma 55.5% | MDA-MB-231 breast 66.7% | SF-268 CNS 49% | SF-295 CNS 43.3% | SF-539 CNS 53.1% | M14 melanoma 37.9%

COc1ccc(-c2nocc2-c2cc(OC)c(OC)c(OC)c2)cc1
active: NCI-H460 lung 8.8% | NCI-H522 lung -5.37% | COLO 205 colon -12.4% | SF-295 CNS -4.64% | SF-539 CNS 2.52% | M14 melanoma 3.03%
inactive: NCI-H23 lung 19.2% | NCI-H226 lung 58.8% | NCI-H322M lung 44.6% | HOP-62 NSCLC 29.6% | HOP-92 NSCLC 76% | A549/ATCC NSCLC 25.4% | 786-0 renal 43.9% | DU-145 prostate 15.2% | K-562 leukemia 12.8% | MALME-3M melanoma 60.3% | MDA-MB-231 breast 25.8% | SF-268 CNS 39%

N#Cc1c(NC(=O)c2ccco2)[n+]([O-])c2cc(F)c(F)cc2[n+]1[O-]
active: HOP-92 NSCLC -4.85%
inactive: NCI-H23 lung 82.7% | NCI-H226 lung 103% | NCI-H322M lung 103% | HOP-62 NSCLC 120% | NCI-H460 lung 106% | NCI-H522 lung 59.2% | A549/ATCC NSCLC 97.1% | 786-0 renal 98.5% | COLO 205 colon 98.3% | DU-145 prostate 76.1% | K-562 leukemia 56.6% | MALME-3M melanoma 116% | MDA-MB-231 breast 96.7% | SF-268 CNS 89.7% | SF-295 CNS 106% | SF-539 CNS 74.8% | M14 melanoma 112%

CC1(C)NC(=O)c2[nH]c3c(Cl)c(Cl)ccc3c2C1C#N (stereo not drawn)
inactive: NCI-H23 lung 75.8% | NCI-H226 lung 53.9% | NCI-H322M lung 90.5% | HOP-62 NSCLC 82.5% | NCI-H460 lung 88.7% | HOP-92 NSCLC 54.3% | NCI-H522 lung 67.8% | A549/ATCC NSCLC 80.1% | 786-0 renal 82.6% | COLO 205 colon 92.3% | DU-145 prostate 92.9% | K-562 leukemia 69.2% | MALME-3M melanoma 99.7% | MDA-MB-231 breast 91.2% | SF-268 CNS 94.8% | SF-295 CNS 59.3% | SF-539 CNS 85.4% | M14 melanoma 106%

COc1cc2c(cc1OCCCCN1CCN(CC(=O)Nc3ccc(Cl)cc3C(=O)c3ccccc3Cl)CC1)N=CC1CCCN1C2=O (stereo not drawn)
active: NCI-H23 lung -14% | NCI-H226 lung -88.1% | NCI-H322M lung -64% | HOP-62 NSCLC -88.8% | NCI-H460 lung -56.2% | HOP-92 NSCLC -85.6% | NCI-H522 lung -83.4% | A549/ATCC NSCLC -69.5% | 786-0 renal -94.2% | COLO 205 colon -61.4% | DU-145 prostate -95.9% | K-562 leukemia -53% | MALME-3M melanoma -76.8% | MDA-MB-231 breast -85% | SF-268 CNS -75.5% | SF-295 CNS -94.6% | SF-539 CNS -86.7% | M14 melanoma -67.6%
